Compound activity as filed in PubChem BioAssay.
JMJD2A Tudor: JMJD2A Tudor domain (human) inhibition | O75164 | AlphaScreen JMJD2A-Tudor / H3K4me3 peptide binding | Potency, µM (doses to about 114 µM), for inactives: at the top dose activity change, negative = inhibition, actives largely listed as inhibitors | actives 4.4% (n = 390,000) | AID 504339; also: % is scaled to controls: 0 for no effect and ±100 for the full control effect; nearly all actives have a fitted effect of over 50% in size
BAZ2B block: BAZ2B (human) inhibition; Q9UIF8; AlphaScreen BAZ2B-H3K14Ac peptide displacement; Potency, µM (doses to about 114 µM), without a hit: at the top dose activity change, negative = inhibition, actives largely listed as inhibitors; actives 4.4% (n = 360,000); AID 504333; also: % is scaled to controls: 0 for no effect and ±100 for the full control effect; nearly all actives have a fitted effect of over 60% in size
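Protein-peptide AlphaScreen: BAZ2B 50 nM, b-H3K14Ac 50 nM, 1x PBS pH 7.4 + 0.01% Tween-20. Preincubation 30 min RT; cpd 30 min RT (top 110 uM); beads 20 min RT, light-protected.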
G9a inh: blocks human histone lysine methyltransferase G9a; Potency, µM (highest dose often 102 µM), without a hit: top-dose activity, negative = inhibition, usual class: inhibitors; actives 8.8% (n = 350,000); G9a H3K9 monomethylation, AlphaScreen, 2 h; AID 504332; also: % is scaled to controls: 0 for no effect and ±100 for the full control effect; nearly all actives have a fitted effect of over 75% in size
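Using a bead-based AlphaScreen, monomethylated H3K9 product from 2 h room-temperature reactions (G9a 20 nM, peptide 500 nM, SAM 20 uM) was detected with 0.5 ug/mL rabbit anti-H3K9me1 antibody.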
HP1b chromo inh: blocks HP1-beta chromodomain binding to methylated histone tails. actives 0.56% (n = 390,000). Potency, µM (doses to about 114 µM), without a hit: at the top dose activity change, negative = inhibition, most hits filed as inhibitors. AlphaScreen HP1-beta / biotin-H3K9me3 peptide binding; also: nearly all actives have a fitted effect of over 70% in size
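HP1-beta protein (50 nM final) preincubated 30 min at room temperature with biotinylated H3(1-18)K9me3 peptide (50 nM) in PBS pH 7.4, 0.01% Tween-20, then compound added for 30 min. AlphaScreen streptavidin donor/nickel chelate acceptor beads (10 ug/mL final), 30 min dark, luminescence read.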
PLK1 PBD block: blocks phosphopeptide binding to human PLK1 polo-box domain; Plk1 PBD binding of FITC phosphopeptide, fluorescence polarization; actives 2.8% (n = 360,000); AID 720504; Potency, µM, inactives show max response, negative = inhibition, usual class: inhibitors; P53350; also: series mostly up to about 57 µM; % is scaled to controls: 0 for no effect and ±100 for the full control effect; nearly all actives have a fitted effect of over 65% in size
Target sequence (P53350 whole entry, looked up, the tested form may be a part): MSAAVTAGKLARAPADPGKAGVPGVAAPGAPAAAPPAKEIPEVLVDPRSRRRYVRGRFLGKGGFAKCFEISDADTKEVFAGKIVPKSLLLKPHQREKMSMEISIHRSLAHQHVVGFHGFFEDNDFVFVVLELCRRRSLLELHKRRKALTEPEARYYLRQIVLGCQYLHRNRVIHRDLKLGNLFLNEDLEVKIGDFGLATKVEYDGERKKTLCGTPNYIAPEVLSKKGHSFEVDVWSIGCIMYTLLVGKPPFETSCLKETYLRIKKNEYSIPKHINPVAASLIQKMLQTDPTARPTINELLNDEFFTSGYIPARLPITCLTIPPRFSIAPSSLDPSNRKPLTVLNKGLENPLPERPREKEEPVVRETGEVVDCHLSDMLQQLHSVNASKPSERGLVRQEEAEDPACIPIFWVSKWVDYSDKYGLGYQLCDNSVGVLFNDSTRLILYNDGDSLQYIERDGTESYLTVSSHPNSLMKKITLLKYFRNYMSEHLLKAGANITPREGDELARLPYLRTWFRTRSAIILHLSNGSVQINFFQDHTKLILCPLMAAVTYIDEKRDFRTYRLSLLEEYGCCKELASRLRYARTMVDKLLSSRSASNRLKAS
12-LOX inh: blocks human arachidonate 12S-lipoxygenase; Potency, µM (doses to about 108 µM), for inactives: top-dose activity change, negative = inhibition, actives largely listed as inhibitors; AID 1671190; P18054; purified 12hLO, xylenol orange hydroperoxide absorbance; actives 1.1% (n = 580,000); also: % is scaled to controls: 0 for no effect and ±100 for the full control effect
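Purified human 12hLO at 150 nM in 25 mM Hepes, 0.01% Triton X-100, pH 7.0, preincubated 15 min at room temperature with compound. Reaction started with 40 uM arachidonic acid, 30 min at room temperature. Hydroperoxide measured by Fe-xylenol orange, 573/405 nm absorbance ratio.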
* = called active by the depositor; ! = a repeat was not active; [ ] = dose if it differs, or a comment. The list is not random: actives were taken first. Their share in the collection is about 9%. Calls follow the shape of the dose curve; as a rule, active = well fitted curve in the direction sought with a large enough effect; inconclusive = small, poorly fitted or top-dose-only effect, or another doubt; inactive = no such curve, though single readings can be large; an effect the other way counts as inactive or inconclusive. Potency is read from the fitted curve at half-maximal effect.

Results for Nc1nc2c(ncn2[C@@H]2O[C@H](CO)[C@@H](O)[C@@H]2O)c(=O)[nH]1 ?
12-LOX inh: 24%

What do the screens show for `c1cc(CN2CCOCC2)cc(-c2cnn3ccccc23)c1`?
12-LOX inh: 9%

Results for COCCNC(=S)NNc1cccc(C(=O)O)c1 ?
JMJD2A Tudor: 10µM*; G9a inh: 10µM*; HP1b chromo inh: inconclusive; PLK1 PBD block: 21µM*; 12-LOX inh: -10%

What do the screens show for `COc1ccccc1/C=C1\Oc2cc(OC(=O)C(C)(C)C)ccc2C1=O`?
12-LOX inh: -29%

How did COc1ccc(NC(=O)CNS(=O)(=O)c2cccc3nonc23)c(OC)c1 do in these assays?
JMJD2A Tudor: -34%; BAZ2B block: -11%; G9a inh: inconclusive; HP1b chromo inh: 32%; PLK1 PBD block: 30µM*; 12-LOX inh: inconclusive

Results for O=C(CCN1C(=O)c2ccccc2S1(=O)=O)Nc1ccc2c(c1)OCCO2 ?
JMJD2A Tudor: 0%; BAZ2B block: 39%; G9a inh: -23%[2.33 µM]; HP1b chromo inh: 18%; PLK1 PBD block: 1%; 12-LOX inh: 3%

What do the screens show for `COCCSc1nc2c(c(=O)[nH]c(=O)n2C)n1CCCc1ccccc1`?
JMJD2A Tudor: -16%; BAZ2B block: 5%; HP1b chromo inh: -24%; PLK1 PBD block: 21µM*; 12-LOX inh: 28µM*!

Results for CCNC(=O)CN(CC)C(=O)c1n[nH]c(=O)c2ccccc12 ?
12-LOX inh: -10%

What do the screens show for `Nc1nc2ccc(Oc3ccccc3)cc2s1`?
JMJD2A Tudor: inconclusive; BAZ2B block: inconclusive; G9a inh: inconclusive; HP1b chromo inh: 8%; PLK1 PBD block: -11%; 12-LOX inh: 418%

What do the screens show for `CC(=O)Oc1cccc(N2C(=O)C3CC=CCC3C2=O)c1` (centres undefined)?
JMJD2A Tudor: -8%; BAZ2B block: -3%; G9a inh: 50%[12.7 µM]; HP1b chromo inh: 26%; PLK1 PBD block: -5%; 12-LOX inh: -16%

Results for COCc1cc(=O)n2[nH]c(N)nc2n1 ?
JMJD2A Tudor: -31%; BAZ2B block: 50µM*; HP1b chromo inh: 26%; PLK1 PBD block: 1%; 12-LOX inh: -8%

Results for COCCN(CCOC)S(=O)(=O)c1ccc(C(=O)Nc2nnc(C)o2)cc1 ?
JMJD2A Tudor: 28µM*; BAZ2B block: 14µM*; G9a inh: 7.1µM*; HP1b chromo inh: 4%; PLK1 PBD block: -20%; 12-LOX inh: 18%

Results for C#CCOCCOCCOCCNc1nc(N2CCOCC2)nc(N2CCN(C(=O)CCCCCCCCCCNC(=O)[C@H](CO)n3cc(CCCSC)nn3)CC2)n1 ?
JMJD2A Tudor: -34%; BAZ2B block: -32%; G9a inh: -3%[2.33 µM]; HP1b chromo inh: 21%; PLK1 PBD block: -5%; 12-LOX inh: -17%

Results for N#CCCN1CCN(C(=S)c2ccc(-c3cc(Cl)ccc3Cl)o2)CC1 ?
JMJD2A Tudor: 40µM*; BAZ2B block: inconclusive; G9a inh: 18µM*; HP1b chromo inh: inconclusive; PLK1 PBD block: -17%; 12-LOX inh: -8%

What do the screens show for `CN(C)/C=C/C(=O)c1ccccc1`?
JMJD2A Tudor: 5%; BAZ2B block: 0%; HP1b chromo inh: 34%; PLK1 PBD block: 6%; 12-LOX inh: 1%

What do the screens show for `Cn1c(=O)[nH]c(=O)c2c1nc(N1CCCCC1)n2C/C=N/Nc1ccc(C(=O)O)cc1`?
JMJD2A Tudor: -4%[11.4 µM]; BAZ2B block: -18%; G9a inh: 71µM*; HP1b chromo inh: 36%; PLK1 PBD block: -23%; 12-LOX inh: -2%

Results for COc1ccc(-c2nc(-c3ccccc3)c(-c3cc([N+](=O)[O-])ccc3C)[nH]2)cc1OC ?
JMJD2A Tudor: -18%[11.4 µM]; BAZ2B block: 45µM*; G9a inh: inconclusive; HP1b chromo inh: inconclusive; PLK1 PBD block: -20%; 12-LOX inh: inconclusive

Results for Cn1cccc1Cc1nnc(SCC(=O)N2CCCCCC2)n1CCc1ccccc1 ?
JMJD2A Tudor: -19%; BAZ2B block: -35%; G9a inh: 50µM*; HP1b chromo inh: 44%; PLK1 PBD block: -7%; 12-LOX inh: 417%
